“And” between values parts separate entries of the source, which are not always exact repeats. Equal entries are not always repeated. The campaign covered roughly 59,000 compounds. About 1,500 (2.5%) were called active. Roughly 10% stayed inconclusive and do not appear here. The call rests on the fitted dose curve; in most records, active means well fitted inhibition curve with a large enough effect; inconclusive means small, poorly fitted or top-dose-only effect; inactive means flat fitted curve, though single readings scatter. Shown is part of a subset that was picked to be rich in actives. A structure can be active in one record and inactive in another.
target: N-terminal Xaa-Pro-Lys N-methyltransferase 1 (Homo sapiens) (UniProt Q9BV86); experiment: Primary qHTS for Inhibitors of N-terminal methyltransferase 1 (NTMT1): MTaseGlo Assay; conditions: NTMT1 MTase-Glo SAH luminescence, purified enzyme; series mostly up to 114 µM; activity change, negative = inhibition: at the top concentration; further: nearly all actives have a fitted effect of over 65% in size;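 on activity change, negative = inhibition: plate controls were DMSO vehicle for no effect and no enzyme for full effect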
Sequence (Q9BV86 whole entry, looked up): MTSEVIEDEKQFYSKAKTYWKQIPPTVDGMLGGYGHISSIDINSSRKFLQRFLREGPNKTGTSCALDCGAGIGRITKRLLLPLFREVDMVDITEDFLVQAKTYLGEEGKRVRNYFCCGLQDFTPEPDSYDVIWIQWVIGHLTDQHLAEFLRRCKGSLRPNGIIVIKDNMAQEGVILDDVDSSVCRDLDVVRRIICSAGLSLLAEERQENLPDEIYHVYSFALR
Potency means the concentration at half of the fitted maximal effect.

Compound	Potency	activity change, negative = inhibition
CCCN(CCC)CCCNC(=O)Cn1ncc2c3ccccc3n(Cc3ccccc3)c2c1=O	–	-15.4% (inactive)
COc1ccc(NC(=O)c2cnn3c(C)cc(C)nc23)cc1OC	–	-0.855% (inactive)
CCN(CC)CCNC(=O)c1cc(S(C)(=O)=O)ccc1OC	–	10.6% [at 57.5 µM] (inactive)
Cc1cc(C)n2ncc(C(=O)Nc3ccc4c(c3)OCCO4)c2n1	–	-7.68% (inactive)
O=C(Nc1cc(Cc2ccccc2)ccn1)c1ccc(-c2cccc([N+](=O)[O-])c2)o1	–	9.38% (inactive)
COc1ccc(NC(=O)CSc2nc3ccccc3[nH]2)cc1	–	3.79% (inactive)
C=Cc1c(C)c2cc3nc(cc4[nH]c(cc5nc(cc1[nH]2)C(C)=C5CCC(=O)O)c(CCC(=O)OC)c4C)[C@@]1(C)C3=CC=C(C(=O)OC)[C@H]1C(=O)OC	50.1 µM (active)	–
Cc1sc(NC(=O)Cc2ccc3c(c2)OCO3)nc1-c1ccc2c(c1)CCN2	–	4.99% (inactive)
CC(C)c1ccc(C2CC(=O)N3CN(C4CCCCC4)CSC3=C2C#N)cc1 (stereo not drawn)	11.2 µM (active)	–
COc1ccc(C[C@H](C(=O)O)N2C(=O)c3ccc(C(=O)O)cc3C2=O)cc1	–	0.148% [at 57.5 µM] (inactive)
O=C(Nc1ccccn1)c1sc2ccc([N+](=O)[O-])cc2c1Cl	–	3.22% (inactive)
COC(=O)c1cccc(Cn2nnc3sc4c(c3c2=O)CCC(C(C)(C)C)C4)c1 (stereo not drawn)	–	7.12% (inactive)
CN(C)c1ccc(C(=O)NCC(=O)OC(C(=O)Nc2cc(C(F)(F)F)ccc2Cl)c2ccccc2)cc1 (stereo not drawn)	–	6.51% [at 57.5 µM] (inactive)
Cc1cc(Nc2cc(CN3CCOCC3)c3nc(C)c(Cc4ccc(Cl)cc4F)n3n2)n[nH]1	30.4 µM (active) and 7.08 µM (active) and 11.2 µM (active)	–
CNc1oc(-c2cccc(Cl)c2Cl)nc1C#N	–	-4.37% (inactive)
Cc1cccc2nc(-c3ccc(Cl)s3)c(Nc3ccc4c(c3)OCCO4)n12	1.78 µM (active)	–
O=C1NS(=O)(=O)c2cc(Cl)ccc21	–	9.66% (inactive)
CC1=C(C(=O)Nc2ccccc2C)C(c2ccccc2Br)N=C(Nc2nc3ccccc3o2)N1 (stereo not drawn)	–	10.4% (inactive)
Cc1cc2c(s1)c1cnn(Cc3cc(F)c(Cl)cc3Cl)c(=O)c1n2C	–	3.59% [at 57.5 µM] (inactive)
O=C(NC(c1ccco1)c1cc(Cl)c2cccnc2c1O)c1ccccc1 (stereo not drawn)	–	18.9% (inactive)
C[S+](=O)([O-])c1ccc(-c2ccc(=O)n(CC(=O)NCCc3ccccc3)n2)cc1	–	15.9% (inactive)
COC(=O)c1ccc(NC(=O)CSc2n[nH]c(-c3ccccc3)n2)cc1	–	7.74% (inactive)
CN(C)CC(=O)NC1CCCc2c1cnn2-c1ccc(F)cc1F (stereo not drawn)	–	16.2% (inactive)

Compound	Potency	activity change, negative = inhibition
Cc1ccc(S(=O)(=O)NC(N)=NCCC[C@@H](NC(=O)CNC(=O)c2ccccc2)C(=O)Nc2cc(C(F)(F)F)ccc2Cl)cc1	–	2.85% (inactive)
CCc1ccc(NC(=O)c2cnn3c(C)cc(-c4ccccc4)nc23)cc1	–	-14.4% (inactive)
CCOc1cc2[nH]c(=O)n(Cc3ccc(C(=O)NCCN(CC)CC)cc3)c(=O)c2cc1OCC	–	0.768% (inactive)
Nc1ccc(C(=O)Nc2ccccc2N)cc1	–	-9.88% [at 57.5 µM] (inactive)
N#Cc1ccc(OC2=NS(=O)(=O)c3ccccc32)cc1	–	11.6% (inactive)
COc1cc2nc(Nc3ccccc3)nc(NC3CC3)c2cc1OC	50.1 µM (active)	–
Cc1cccc(N2CCN(C(=O)c3cc4c(=O)oc5ccccc5c4s3)CC2C)c1 (stereo not drawn)	–	1.45% (inactive)
Cc1cc(C2N=C(Nc3nc4ccccc4o3)NC3=C2C(=O)CCC3)n[nH]1 (stereo not drawn)	–	-1.79% (inactive)
CCOc1ccc(NC(=O)c2c(NCc3cccc(OC)c3OC)sc3c2CCC3)cc1	–	-2% (inactive)
O=C(CNC(=O)c1ccc(Cl)c(C(F)(F)F)c1)OC(C(=O)Nc1cc(C(F)(F)F)ccc1Cl)c1ccccc1 (stereo not drawn)	–	6.81% (inactive)
COc1ccccc1-c1c[nH]c2ncc(-c3cncc(C(=O)N(C)C)c3)cc12	39.8 µM (active)	–
Nc1ncnc2c1c(I)cn2[C@@H]1C[C@H](N)[C@@H](O)[C@H]1O	2.51 µM (active)	–
Cn1c2cc(B(O)O)sc2c2cnn(Cc3ccccc3F)c(=O)c21	inactive	–
Cc1ccc(-n2ncc3c(NCCCn4ccnc4)ncnc32)cc1Cl	44.7 µM (active)	–
CN(CC(F)(F)F)c1nc(NCc2ccc(-c3cccnc3)cc2)c2ccccc2n1	–	25.3% (inactive)
Cc1ccc(C(=O)Nc2ccc(S(=O)(=O)Nc3nccs3)cc2)cc1C	–	-14.7% (inactive)
O=C(Nc1ccc(-c2ccc(Cl)c(Cl)c2)cc1)C1=C(O)c2ccccc2S(=O)(=O)N1	–	-13.1% [at 57.5 µM] (inactive)
O=C1CC(c2c[nH]c3ccc(F)cc23)C(=O)N1 (stereo not drawn)	–	7.14% (inactive)
Cc1ccc2nc3sc(C(=O)NCCc4cccnc4)cc3cc2c1	–	1.58% [at 57.5 µM] (inactive)
Cc1cc(Oc2ccc3nc(COc4ccc(CC5SC(=O)NC5=O)cc4)n(C)c3c2)cc(C)c1N (stereo not drawn)	–	-20.2% (inactive)
COc1ccc(Cn2ccn(Cc3cccc(OC)c3)c(=O)c2=O)cc1	–	-0.407% (inactive)
NNc1nnc(NN)c2ccccc12	22.4 µM (active)	–
Cc1ccccc1NC(=O)c1c(NC(=O)c2ccccc2F)sc2c1CCC(C)C2 (stereo not drawn)	–	22.5% (inactive)

Compound	Potency	activity change, negative = inhibition
Cc1[nH]c(/C=C2\C(=O)Nc3ccc(S(=O)(=O)Cc4c(Cl)cccc4Cl)cc32)c(C)c1C(=O)N1CCC[C@@H]1CN1CCCC1	11.2 µM (active)	–
COc1ccc(C(CC(=O)N2CC(C)CC(C)C2)c2c(O)cc(OC)cc2OC)cc1 (stereo not drawn)	–	-7.84% [at 228 µM] (inactive)
COc1cc(NS(=O)(=O)c2ccc(C)cc2)ccc1C(=O)Nc1nc(-c2ccccc2)cs1	–	4.46% (inactive)
Cc1cccc(N2CCN(c3ccc(C(=O)O)cc3NC(=O)c3ccccc3F)CC2C)c1 (stereo not drawn)	70.8 µM (active)	–
O=C(Nc1ccc2ccccc2c1)Nc1nnc(-c2ccc(O)cc2)s1	–	2.75% (inactive)
CCOc1ccc(CCNC(=O)c2cc3ccccc3n2Cc2ccc(Cl)c(F)c2)cc1OCC	–	5.24% (inactive)
COc1ccc(C2Nc3ccccc3C(=O)N2Cc2ccco2)cc1COc1cccc(NC(C)=O)c1 (stereo not drawn)	–	-15% (inactive)
Cc1c(Cl)cccc1S(=O)(=O)Nc1nc(CCN2CCOCC2=O)cs1	–	1.44% (inactive)
N#CN1CCC(NC(=O)c2ccc(F)cc2)CC1	–	10.9% (inactive)
CCCN1CCN(CCCNC(=O)c2ccc3nc(Cc4ccccc4)oc3c2)CC1	–	1.05% (inactive)
NC(=O)C1CCN(c2cc(-c3ccc4c(c3)OCCCO4)ncn2)CC1	–	-0.544% [at 57.5 µM] (inactive)
NS(=O)(=O)c1ccc(NC(=O)C(=O)Nc2ccc3nc4n(c(=O)c3c2)CCCCC4)cc1	–	-7.26% (inactive)
CC(C)c1ccc2c(c1)c(SC(C)(C)C)c(CC(C)(C)C(=O)O)n2Cc1ccc(Cl)cc1	inactive and 79.4 µM (active)	–
COc1cc2c(cc1OC)CN(CCc1ccc(-n3nnc(-c4cc(OC)c(OC)cc4NC(=O)c4cc(=O)c5ccccc5o4)n3)cc1)CC2	–	-7.78% [at 1.07 µM] (inactive)
O=C(O[C@@H]1Cc2c(O)cc(O)cc2O[C@H]1c1cc(O)c(O)c(O)c1)c1cc(O)c(O)c(O)c1	44.7 µM (active)	–
COc1cc(Nc2ncc(F)c(Nc3ccc4c(n3)NC(=O)C(C)(C)O4)n2)cc(OC)c1OC	inactive and 1.52 µM (active)	–
Clc1cccc(-n2ncc3c(NCCc4ccccc4)ncnc32)c1	inactive	–
Cc1ccc(-c2ccc(=O)n(CCNC(C)c3ccco3)n2)cc1 (stereo not drawn)	–	-3.03% (inactive)
C=CC(=O)Nc1ccc2ncnc(Nc3ccc(OCc4cccc(F)c4)c(Cl)c3)c2c1	–	-22% [at 57.5 µM] (inactive)
Cc1ccc(S(=O)(=O)Nc2ccccc2C(=O)Nc2ncc(-c3ccccc3)s2)cc1	–	19.6% (inactive)
O=C(Nc1ccc(Cl)c(Cl)c1)Nc1nnc(-c2ccc(F)cc2)s1	–	2.77% [at 57.5 µM] (inactive)
NC(=O)c1cnc2[nH]ccc2c1NC1C2CC3C[C@H]1CC(O)(C3)C2 (stereo partly drawn)	–	-9.6% (inactive)

Source: PubChem BioAssay AID1645870 (National Center for Advancing Translational Sciences (NCATS), 2021)
